PubChem BioAssay (NCI)
This is part of a sample that, as a whole, favours compounds with a hit. Of some 83,000 tested, about 20% had one in any assay.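 The endpoint reported here, percent growth, reads 100 for growth as untreated, 0 for no net growth and -100 for all cells dead.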 Unmarked numbers belong to inactive results. Calls of active or inactive are those of the source. How the source made its calls: active means growth percent below 10; inactive means the rest.

Columns and labels:
Test in all cases: NCI-60 one-dose screen, 48 h (100 = growth as untreated, 0 = no growth, -100 = all killed)
Details in all cases: 10 µM unless noted
T-47D breast = tested on: T-47D breast
BT-549 breast = tested on: BT-549 breast
MDA-MB-435 melanoma = tested on: MDA-MB-435 melanoma
SW-620 colon = tested on: SW-620 colon
MCF7 breast = tested on: MCF7 breast
HCT-116 colon = tested on: HCT-116 colon
HCC-2998 colon = tested on: HCC-2998 colon
KM12 colon = tested on: KM12 colon
MDA-MB-468 breast = tested on: MDA-MB-468 breast

Row | Structure (SMILES) | growth (T-47D breast) | growth (BT-549 breast) | growth (MDA-MB-435 melanoma) | growth (SW-620 colon) | growth (MCF7 breast) | growth (HCT-116 colon) | growth (HCC-2998 colon) | growth (KM12 colon) | growth (MDA-MB-468 breast)
1 | Cn1cc(-c2nnc(N)nc2-c2c[nH]c3ccccc23)c2cccnc21 | 44.6% | 34.7% | -28.9% (active) | 16.5% | 22.5% | 18.2% | 81% | 17.2% | 33.4%
2 | CCCCCCCCc1ccc(S(=O)(=O)Nc2ccc(CC)cc2C(=O)O)cc1 | 76.6% | 108% | 101% | 103% | 86% | 87.7% | 113% | 97.7% | 82.2%
3 | CC1(C)CC[C@]2(C(=O)O)CC[C@]3(C)C(=CCC4[C@@]5(C)C[C@@H](O)[C@@H]6OC(c7ccc(F)cc7)OC[C@@]6(C)C5CC[C@]43C)C2C1 (stereo partly specified) | 33.3% | 26% | 48.9% | 23.7% | 12.8% | 8.81% (active) | 18.1% | 12.3% | 13.7%
4 | Cc1ccc(S(=O)(=O)c2nc(S(=O)(=O)c3ccc(C)cc3)c(Cl)s2)cc1 | -24.6% (active) | 26.3% | 50.5% | -63.1% (active) | -57.1% (active) | -46.2% (active) | 58.8% | 23.9% | -78.8% (active)
5 | Cn1cc(-c2cc(N)n3nc(-c4cn(C)c5ccccc45)cc3n2)c2cc(Cl)ccc21 | -30.9% (active) | 63% | -71.9% (active) | -35.3% (active) | -69.9% (active) | -89.1% (active) | -73% (active) | -50% (active) | -31.9% (active)
6 | COc1ccc(NC(=O)Nc2ccc(OCc3ccc(F)cc3)cc2)cc1 | 84.7% | 84.9% | 83% | 73.6% | 57.6% | 58.1% | 90.8% | 93.3% | 77.5%
7 | COc1cc2oc(-c3cccc(C(=O)Nc4ccc(Cl)cc4)c3)cc(=O)c2c(OCCNC(=O)[C@H](CO)NC(=O)OC(C)(C)C)c1OC | 29% | -52.3% (active) | 3.55% (active) | 33.7% | 6.34% (active) | 7.19% (active) | -7.27% (active) | 17.3% | -4.81% (active)
8 | COC(=O)/C=C/c1cccc2c1C(=O)NC(C)(c1cc3ccccc3oc1=O)N2 (stereo unspecified) | 51.4% | 58.2% | 78.2% | 72.2% | 82.2% | 44.6% | 74.4% | 68.8% | 64.7%
9 | Cc1ccc(C(=O)CSc2nc3ccc(F)cc3c(=O)n2-c2ccc(Cl)cc2)cc1 | 96.5% | 1.44% (active) | 76.1% | 75% | 65.2% | 24.4% | 81.3% | 96.3% | 44.7%
10 | O=C(COc1ccc(NC(=O)Nc2ccc(Cl)c(Cl)c2)cc1)N=Nc1c(O)[nH]c2ccc(Br)cc12 | -26.4% (active) | -71.5% (active) | -51.3% (active) | -21.2% (active) | -1.82% (active) | -60.6% (active) | -67.3% (active) | -87.2% (active) | -75% (active)
11 | C=C1CCC2C3(C)COC(c4cccs4)OC3CCC2(C)C1CC(Sc1ccccc1)C1=CCOC1=O (stereo unspecified) | 82.3% | 25.8% | 87.2% | 80% | 38.2% | 32.4% | 81.5% | 89.2% | 90.5%
12 | C#CCOc1cc(N(CC)CC)ccc1C(C(=O)NC(C)(C)C)N(C(=O)C1CCc2cc(F)ccc2O1)c1ccc(F)cc1 (stereo unspecified) | 40.3% | 50.9% | 54.4% | 58.6% | 20.2% | 27.1% | 71.9% | 25.7% | 33.2%
13 | COc1cc(OC)c2c3nc4cc(C)c(C)cc4nc3n(CCN(C)C)c2c1 | 60.7% | 78.9% | 87.8% | 35.3% | -17.2% (active) | 39.5% | 77.1% | 84.7% | 65.6%
14 | C=C1CCC2C3(C)COC(c4cccc(F)c4)OC3CCC2(C)C1C/C=C1/C(=O)OCC1O (stereo unspecified) | -5.25% (active) | -82.2% (active) | -10.3% (active) | -63% (active) | -7.05% (active) | -73.8% (active) | -51% (active) | -27.8% (active) | -35.2% (active)
15 | CC(/C=C1\SC(=S)N(CCCC(=O)NC(CC(C)C)C(=O)O)C1=O)=C\c1ccccc1 (stereo unspecified) | 89.7% | 78% | 94.8% | 112% | 82.1% | 71% | 108% | 57.9% | 86.7%
16 | Cc1ccccc1[C@H]1C(C(=O)c2ccc(Cl)cc2)C2(N[C@@H]1c1ccccc1)C(=O)Nc1ccc(Cl)cc12 (stereo partly specified) | 13% | -29.4% (active) | -35.4% (active) | -9.32% (active) | -22.3% (active) | -84.6% (active) | -54.2% (active) | -24.3% (active) | -19.1% (active)
17 | Cc1ccc(-c2nc(C#N)c(S(=O)(=O)N3CCN(S(=O)(=O)c4ccccc4)CC3)o2)cc1 | -1.54% (active) | -19% (active) | 30.1% | -86.9% (active) | -30.6% (active) | -81.4% (active) | 56.2% | 77.4% | -49.3% (active)
18 | Cc1ccccc1[C@H]1C(C(=O)c2ccc(Cl)cc2)C2(N[C@@H]1c1ccccc1)C(=O)Nc1ccc(Br)cc12 (stereo partly specified) | 22.6% | 13.1% | 3.21% (active) | 13.3% | -6.57% (active) | -71.6% (active) | -22.1% (active) | 3.4% (active) | -26.1% (active)
19 | COc1cc(C2CC(c3cc(OC)c(OC)c(OC)c3)=NN2C(C)=O)ccc1OCc1ccccc1 (stereo unspecified) | 2.7% (active) | 17.4% | 44.6% | 55.1% | 17.1% | 24.3% | 71.2% | 33.9% | 34.2%
20 | Cn1cc(-c2nc(N)nnc2-c2c[nH]c3ccc(F)cc23)c2cccnc21 | 19.4% | 38% | 49.6% | 46.7% | 21.2% | 43.2% | 72.8% | 60.9% | 7.74% (active)
21 | Cc1cc2nc3c4ccccc4n(CCNCCN(C)C)c3nc2cc1C | 52.2% | 23.8% | 8.22% (active) | -19.6% (active) | -28.8% (active) | -57.8% (active) | -56.7% (active) | 27.4% | -54.4% (active)
22 | COc1ccc2[nH]cc(-c3nnc(N)nc3-c3c[nH]c4ncc(Br)cc34)c2c1 | 53.8% | 93% | 102% | 88.8% | 62.2% | 75.2% | 110% | 91.4% | 79.9%
23 | S=C(Nc1ccccc1)Nc1ccc(OCc2nc3ccccc3[nH]2)cc1 | 36.1% | 49.4% | 24.6% | 48% | 20.2% | 35.6% | 17.3% | -32% (active) | 21.9%
24 | O=C(c1ccccc1)C(c1c[nH]c2ccccc12)c1c[nH]c2ccccc12 | 58% | 14% | 36.8% | 4.95% (active) | 16.4% | 20.2% | 83.8% | 51.3% | 57.8%
25 | COc1ccc(C2(SCCNCc3cc(N(C)C)ccn3)c3ccccc3C=Cc3ccccc32)cc1 | 32.4% | 6.65% (active) | -33% (active) | 4.94% (active) | -5.08% (active) | 3.35% (active) | -30.1% (active) | 13.9% | -46.9% (active)
26 | Cc1cc2nc3c([nH]c2cc1C)c1ccc(=O)cc1n3CCN(C)C | 60% | 65.5% | 45% | 22.6% | 12% | 14.4% | 26.8% | 43.4% | 43%
27 | CC(=O)c1c(N)c(C#N)cn1-c1ccc(Cl)cc1Cl | 95.1% | 104% | 102% | 102% | 100% | 99.1% | 114% | 95.8% | 97.1%
28 | COc1cc(C2CC(c3cc(OC)c(OC)c(OC)c3)=Nc3c(N)nc(N)nc3N2)ccc1Oc1nc(NCCO)nc(N2CCOCC2)n1 (stereo unspecified) | 90.3% | 116% | 100% | 103% | 87.4% | 100% | 115% | 99.9% | 81.2%
29 | C=C1CCC2C3(C)COC(c4ccc(F)cc4)OC3CCC2(C)C1CC(O)C1=CCOC1=O (stereo unspecified) | 31.6% | -31.9% (active) | 29.6% | 2.53% (active) | 12.3% | -50.2% (active) | 24.3% | 49.7% | 18.8%
